# Experimental data: PubChem BioAssay (NCI)
# This is part of a sample that, as a whole, favours compounds with a hit. Of some 83,000 tested, about 20% had one in any assay.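 For each line, cells grew in 96-well plates with the test compound present at a single concentration for 48 hours.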 A number with no mark means an inactive call. The source made the active and inactive calls. How the source made its calls: active means growth percent below 10; inactive means the rest.
# Columns and labels:
# Experiment in all cases: NCI-60 one-dose screen, 48 h (100 = growth as untreated, 0 = no growth, -100 = all killed)
# Settings in all cases: 10 µM unless noted
# [1] = test system: NCI-H23 lung
# [2] = test system: NCI-H226 lung
# [3] = test system: NCI-H322M lung
# [4] = test system: HOP-62 NSCLC
# [5] = test system: NCI-H460 lung
# [6] = test system: NCI-H522 lung
# [7] = test system: 786-0 renal
# [8] = test system: COLO 205 colon
# [9] = test system: DU-145 prostate
# [10] = test system: K-562 leukemia
# [11] = test system: MALME-3M melanoma
# [12] = test system: MDA-MB-231 breast
# [13] = test system: RXF 393 renal
# [14] = test system: SF-268 CNS
# [15] = test system: SF-295 CNS
# [16] = test system: SF-539 CNS
# [17] = test system: UACC-257 melanoma
# [18] = test system: HCT-15 colon
# [19] = test system: M14 melanoma
# [20] = test system: A549/ATCC NSCLC
Structure (SMILES),growth [1],growth [2],growth [3],growth [4],growth [5],growth [6],growth [7],growth [8],growth [9],growth [10],growth [11],growth [12],growth [13],growth [14],growth [15],growth [16],growth [17],growth [18],growth [19],growth [20]
COc1ccc(C(=O)C(C)Br)cc1OC (configuration not stated),90.7%,96.1%,99%,106%,103%,-10.4% (active),95.5%,23.3%,107%,59.2%,97.2%,90%,102%,90.9%,102%,92.9%,80.1%,46.4%,–,–
S=C1SCN(Cc2ccccc2)CN1Cc1ccco1,94.1%,111%,112%,85.3%,105%,4.84% (active),90.5%,83.3%,68.3%,11.6%,94%,91.3%,101%,94.2%,–,65.8%,72.4%,41.7%,87.1%,–
O=c1[nH]c(=O)n(C2CC(O)C(CO)O2)cc1C(F)(F)F (configuration not stated),-5.01% (active),57%,76%,33.1%,19.2%,-12% (active),12.7%,69.2%,6.03% (active),62.4%,51.4%,102%,–,30.7%,6.84% (active),8.46% (active),–,73.9%,15.8%,–
CCOC(=O)c1c(C)c(C(=O)OCC)n(C)c1C,121%,66.6%,85.4%,74.4%,117%,102%,92.5%,141%,99%,103%,112%,85.6%,–,93.9%,87.1%,101%,134%,102%,112%,–
O=C(Cc1ccccn1)C(F)(F)C(F)(F)C(F)(F)F,104%,102%,116%,97.5%,111%,111%,104%,127%,112%,–,110%,102%,125%,125%,–,104%,–,109%,110%,–
CCCCC(C#N)C(N)=O (configuration not stated),105%,102%,110%,99%,111%,96.7%,96.4%,124%,104%,–,107%,104%,121%,114%,–,96.9%,–,105%,104%,–
NC(=O)NN=C(C1CC1)C1CC1,93.8%,109%,110%,104%,106%,–,107%,105%,116%,94.8%,143%,118%,138%,102%,106%,90.2%,101%,98%,106%,103%
O=C(/C=C/c1ccccc1)CC(c1ccccc1)N1CCOCC1 (configuration not stated),96.6%,99.5%,121%,102%,106%,–,4.06% (active),76.3%,91.3%,49.9%,138%,60.3%,102%,97.3%,98.7%,69.3%,98.8%,61.5%,-35% (active),63%
CN1C(=O)C(=Cc2cn(Cc3ccccc3)c3ccc(Br)cc23)C(=O)N(C)C1=O,105%,32.3%,93.8%,85.8%,35.1%,94.4%,98.2%,89.6%,97.1%,–,113%,105%,57.6%,96.7%,75.8%,97.5%,99.1%,95.4%,99.8%,–
Clc1ccc(-n2cnc3c(Cl)ncnc32)cc1Cl,87%,102%,64.8%,83.6%,101%,–,98.7%,92.2%,76.6%,61.1%,85%,87.5%,97.3%,78.3%,119%,104%,84.4%,60.4%,48.4%,95.5%
CC(C)COCC(CN(Cc1ccccc1)c1ccccc1)N1CCCC1 (configuration not stated),60.7%,65.8%,78.8%,71.3%,43.8%,32.1%,68.2%,40.1%,70%,31.3%,84.3%,29.5%,–,71.5%,63.6%,78.5%,–,55.7%,–,–
COc1ccc(/C=C2\NC(=S)NC2=O)cc1,113%,100%,95.2%,83.5%,104%,–,109%,88.2%,118%,117%,77.5%,94.5%,126%,106%,119%,98.3%,106%,93.5%,100%,107%
Cc1c(C(N)=O)sc2nc(SCC(=O)Nc3ccc(Cl)cc3)n(-c3ccccc3)c(=O)c12,106%,108%,105%,109%,106%,89.2%,104%,–,120%,84.2%,159%,93.1%,95.8%,101%,–,110%,104%,121%,104%,–
OC(Cc1cccnc1)c1ccccc1 (configuration not stated),103%,107%,95.9%,105%,98%,101%,108%,114%,–,101%,111%,92.1%,114%,–,104%,98.6%,101%,104%,106%,–
COc1ccc(C(=O)COc2cccc(/C=C3\Oc4ccc5ccccc5c4C3=O)c2)cc1,10.3%,71.7%,106%,89.8%,100%,-0.888% (active),100%,77.3%,–,81.4%,17.2%,79.3%,–,83.7%,119%,-50% (active),95.7%,43.7%,49.2%,–
COc1ccc2c(c1)C(=O)/C(=C/c1cccc(OCC(=O)c3ccccc3)c1)CC2,87.4%,75.9%,108%,101%,113%,64.7%,87.6%,136%,–,33.4%,97.6%,83.6%,–,91.8%,104%,93.5%,91.7%,–,92.2%,–
C=Cc1nn2c(CCC(=O)c3nc4ccccc4[nH]3)nnc2s1,99.4%,97.5%,94%,97.9%,105%,102%,97.5%,–,–,–,108%,101%,106%,101%,99.7%,113%,110%,101%,92.9%,–
c1ccc2c(c1)[nH]c1c2cc[n+]2cc3c(cc12)CCCC3,40.6%,35.5%,29.8%,18.8%,15.2%,–,48.7%,36.3%,40.9%,16.9%,3.13% (active),31.4%,76.8%,23%,–,37.6%,38.4%,96.9%,19.7%,64%

Structure (SMILES),growth [1],growth [2],growth [3],growth [4],growth [5],growth [6],growth [7],growth [8],growth [9],growth [10],growth [11],growth [12],growth [13],growth [14],growth [15],growth [16],growth [17],growth [18],growth [19],growth [20]
COc1ccc(/C=C(\C#N)c2ccccc2)cc1,95.7%,89.6%,97.5%,99.6%,98.9%,90.1%,102%,103%,103%,28.8%,–,78.4%,–,95.2%,94.7%,87.3%,85.9%,59.5%,88.7%,–
Cc1ccccc1-c1cc(Cc2ccccc2O)c(=O)[nH]n1,103%,85.8%,115%,108%,115%,93.3%,98.9%,–,125%,91.7%,151%,90.7%,140%,85.1%,113%,107%,122%,107%,120%,–
CCOC(=O)c1ccccc1OC(=O)NNc1ccccc1,100%,88.8%,58%,70.6%,30.5%,–,44.6%,76.2%,82%,5.06% (active),82.1%,81.3%,124%,65.6%,49.1%,10.7%,85.8%,46%,57.3%,74.1%
c1ccc(-n2nnnc2-c2cccc3ccccc23)cc1,52.1%,79.3%,30.2%,25.9%,9.98% (active),–,24.7%,-17.8% (active),7.52% (active),13%,34.8%,25.4%,-5.16% (active),43.4%,1.28% (active),-18.8% (active),57.5%,18.7%,8.41% (active),34.5%
CC(=O)Oc1ccc(C23c4ccccc4C2(OC(C)=O)c2cc(OC(C)=O)ccc23)cc1 (configuration not stated),96.2%,140%,107%,53.1%,88.7%,–,69.3%,95.5%,103%,63.4%,137%,73.9%,93.5%,94.3%,96.9%,100%,105%,65.8%,104%,97%
Nc1ncc(-c2cnn(C3CCNCC3)c2)cc1-c1nc2cc(Cl)ccc2o1,-61.7% (active),-63.3% (active),-59.1% (active),–,-100% (active),-87.6% (active),-100% (active),-100% (active),-100% (active),-100% (active),-92.5% (active),-91.7% (active),-96.4% (active),-83.4% (active),-78.7% (active),-100% (active),-93.3% (active),–,-100% (active),-100% (active)
CN(C)CCCN1c2nc3ccccc3cc2Sc2cc3ccccc3nc21,-34.2% (active),40.1%,18%,32%,-89.1% (active),-67.7% (active),-86.3% (active),-89.2% (active),–,4.31% (active),-75.9% (active),-82.8% (active),–,27.2%,-74.7% (active),-94.6% (active),-69.5% (active),–,-70.6% (active),–
COC(=O)CC1=C(C)/C(=C/c2[nH]c(-c3ccc[nH]3)cc2OC)N=C1C,6.26% (active),24.6%,18.2%,-10.9% (active),4.72% (active),-74.8% (active),-2.31% (active),9.09% (active),24.2%,-23.6% (active),–,-14.3% (active),8.29% (active),22.7%,-46.6% (active),-4.76% (active),-8.53% (active),3.06% (active),7.46% (active),–
C/C(=N\N1CC(=O)NC1=O)c1ccc([N+](=O)[O-])o1,101%,106%,121%,120%,94.6%,–,103%,108%,98.8%,90.6%,114%,106%,128%,84.7%,104%,108%,81.9%,115%,103%,97.3%
Nc1ccccc1-c1ccc([N+](=O)[O-])cc1,68.7%,87.6%,57%,53.1%,33.6%,–,46.7%,23.8%,59.3%,15.5%,111%,67%,111%,49.4%,44.2%,52.8%,78.9%,47.8%,44.7%,63.3%
CC(C)C/C(=N\NC(=O)c1ccncc1)c1cc(Cl)ccc1O,23.1%,50.5%,13.1%,30.6%,8.41% (active),–,-1.16% (active),13.9%,23.5%,9.61% (active),21.7%,36.3%,40.2%,24.9%,19.2%,12%,6.11% (active),23%,2.19% (active),20.8%
COc1cccc(CCC2C(=O)CCCC2=O)c1,103%,111%,102%,106%,117%,–,108%,99.5%,105%,109%,115%,114%,134%,98.1%,118%,98.8%,108%,108%,113%,108%
CCCCOc1ccc(C(C)(C)c2ccc(OCCCC)cc2)cc1,103%,104%,99.1%,102%,113%,92.3%,91%,121%,107%,–,98.7%,111%,125%,115%,–,92.1%,–,107%,104%,–
CC(=O)Nc1ccc2c(c1)Cc1c(F)c(F)c(F)c(F)c1-2,25.2%,76.5%,81.9%,107%,65.8%,23.2%,75.3%,105%,96.4%,104%,113%,75.1%,–,91.9%,90.5%,87.7%,–,83.4%,114%,–
CC(C)[C@]12O[C@H]1[C@@H]1O[C@]13[C@]1(O[C@H]1C[C@H]1C4=C(CC[C@@]13C)C(=O)OC4)[C@@H]2OC(=O)CN(C)C,-19.4% (active),10.6%,-7.07% (active),19.2%,0.675% (active),-41.8% (active),12.9%,–,3.28% (active),–,-45.2% (active),27.8%,-61.9% (active),-10.2% (active),-27.6% (active),-23% (active),-2.52% (active),9.18% (active),-74.2% (active),–
COc1c(O)cc2oc3cc(O)c(CC=C(C)C)c(O)c3c(=O)c2c1C/C=C(\C)CCC=C(C)C,33.5%,105%,90.1%,41.2%,33.6%,–,30.2%,81.7%,81.1%,27.2%,127%,5.81% (active),-22.5% (active),64.7%,87.2%,93.2%,103%,73%,–,–
CC(C)(C)c1ccc(S(=O)(=O)O)s1,115%,107%,111%,99%,106%,89.6%,95.6%,–,108%,77%,–,93.1%,105%,102%,–,99.3%,117%,107%,107%,–
